{"source": "PubChem BioAssay AID743380", "about": "(National Center for Advancing Translational Sciences (NCATS), 2014)", "note": "Active and inactive are the calls of the source. Calls come from the whole dose curve."}
{"molecular_target": "Phosphatidylinositol 4-phosphate 5-kinase type-1 alpha (Homo sapiens) (UniProt Q99755)", "sequence (Q99755 whole entry, looked up, canonical isoform)": "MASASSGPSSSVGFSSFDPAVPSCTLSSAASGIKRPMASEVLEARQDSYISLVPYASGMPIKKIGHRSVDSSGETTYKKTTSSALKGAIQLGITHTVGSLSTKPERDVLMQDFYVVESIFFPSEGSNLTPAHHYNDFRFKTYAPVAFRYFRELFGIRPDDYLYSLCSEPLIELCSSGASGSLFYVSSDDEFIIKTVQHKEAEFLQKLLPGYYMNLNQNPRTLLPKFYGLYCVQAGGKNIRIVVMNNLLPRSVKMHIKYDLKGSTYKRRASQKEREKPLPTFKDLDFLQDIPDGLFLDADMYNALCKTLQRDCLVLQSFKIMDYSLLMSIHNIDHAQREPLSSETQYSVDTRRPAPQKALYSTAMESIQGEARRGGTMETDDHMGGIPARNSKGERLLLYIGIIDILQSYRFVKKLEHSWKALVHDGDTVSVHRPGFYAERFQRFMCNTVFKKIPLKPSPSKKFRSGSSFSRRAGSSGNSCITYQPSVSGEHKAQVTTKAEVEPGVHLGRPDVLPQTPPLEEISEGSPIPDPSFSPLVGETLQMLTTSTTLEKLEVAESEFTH", "experiment": "qHTS for Inhibitors of PI5P4K: PI4P5K-alpha 32P-ATP TLC Secondary Assay for Probe SAR", "conditions": "recombinant PI4P5K-alpha, 32P-ATP TLC phosphorimager", "text": "In addition to finding PI5P, we discovered the type II phosphatidylinositol 5-phosphate 4-kinase (PI5P4K) family (alpha, beta, gamma isoforms) that catalyze the conversion of PI5P to PI(4,5)P2. Alternatively, PI(4,5)P2 can also be synthesized through phosphatidylinositol-4-phosphate (PI4P) by the type I phosphatidylinositol 4-phosphate 5-kinases (PI4P5K). These PI5P4K enzymes therefore represent one way by which cells can regulate endogenous PI5P levels and play important roles in insulin signaling and in stress responses. […] A qHTS PI5P4K-alpha ADP-Glo assay was developed to identify specific modulators of human PI5P4K, phosphatidylinositol-5-phosphate 4-kinase (Type II PIPK). To confirm that the active compounds and their analogs were true and selective inhibitors, a secondary Thin-layer Chromatography (TLC) assays against recombinant PI5P4K-alpha, PI4P5K-alpha or PI5P4K-beta that utilize a radioactively labeled ATP were developed. The data herein is the result of the PI4P5K-alpha TLC assay. […]\nThe kinase reaction was carried out in a total of 50 microL of kinase buffer (50 mM HEPES pH 7.4 and 10 mM MgCl2) containing 20 microM of the lipids that were suspended by sonication. […] The radiolabeled product, PI(4,5)P2, was quantified with a phosphorimager (Molecular Dynamics, STORM840, GE Healthcare, Waukesha, WI, USA)."}
{"compound": "O=C1Nc2ccc(C(=O)c3ccco3)cc2/C1=C/c1cc(Cl)c(O)c(Cl)c1", "Potency": "498 nM (active)"}
